Screening results from PubChem BioAssay.
Sampled rows, rich in hits. Any-hit rate of the full collection: about 11%.
IMPase inh: cell-permeable inhibitors of inositol monophosphatase (IMPase); inhibition (IP1 accumulation), % at 46.1 µM; 120,000 tested, under 10 active; P97697; CHO-M1 cells, IP1 accumulation, HTRF TR-FRET ratio; active = well fitted curve in the direction sought with a large enough effect in the signal ratio, not every such curve was filed as active; inconclusive = small, poorly fitted or top-dose-only effect, or a change in a side signal; inactive = no such curve, though single readings can be large or run the other way; the % refers to the signal ratio;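 note: cells stimulated with carbachol in lithium chloride buffer; higher means more IMPase inhibition seen as more IP1 and lower FRET ratio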
Target sequence (P97697 whole entry, looked up): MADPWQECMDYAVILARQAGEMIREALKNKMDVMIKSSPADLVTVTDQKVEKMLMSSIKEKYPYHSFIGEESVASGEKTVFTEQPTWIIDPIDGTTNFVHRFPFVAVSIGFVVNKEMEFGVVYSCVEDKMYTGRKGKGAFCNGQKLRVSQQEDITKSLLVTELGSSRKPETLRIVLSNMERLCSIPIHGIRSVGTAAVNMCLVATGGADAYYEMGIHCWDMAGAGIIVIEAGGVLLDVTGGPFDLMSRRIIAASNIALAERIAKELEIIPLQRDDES
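Carbachol-driven Gq signalling in CHO-M1 cells (2000/well) generates IP1. Compounds that block IMPase raise IP1 and so reduce the FRET signal from Eu-anti-IP1 and d2-IP1 after a 10 min room-temperature lysis.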
IMPase Li cell: membrane-permeable IMPase blocker, potentiated with lithium. CHO-M1 cells, IP1 TR-FRET (IP-One), carbachol + lithium. Potency, µM (top dose mostly 59.4 µM), most hits filed as inhibitors. hit rate 0.35% among 210,000. AID 1457; active = well fitted inhibition curve with a large enough effect; inconclusive = small, poorly fitted or top-dose-only effect; inactive = no such curve, though single readings can be large or run the other way;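 note: IP1 builds up when IMPase is blocked and the TR-FRET signal falls; nearly all actives have a fitted effect of over 50% in size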
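Readout is a homogeneous TR-FRET IP1 immunoassay (Ex 320, Em 665 and 620), where raised cytosolic IP1 lowers signal. Cells were CHO-M1 treated 30 min at 37C with test compounds plus a little lithium; AC50 values came from Hill-equation fitting.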
PNC assembly inh: blocks assembly of the perinucleolar compartment; PC3M PTB-GFP, PNC prevalence imaging, 16 h; active compounds read low; hit rate 3.1% among 140,000; activity change (PNC), negative = inhibition, % at 10 µM;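 active = readout at or below -70, meaning at least 70% loss of cells showing the perinucleolar compartment, a nuclear body marking cancer cells; inconclusive = readout between -30 and a set limit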
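PC3M cells stably expressing PTB-GFP, 750–1000 cells/well, treated 16 h at 37 °C with compound (23 nl of library stock), in duplicate. After paraformaldehyde fixation and Hoechst stain, imaged at 20x; PNC prevalence scored by image analysis.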
HPGD block: HPGD (human) dehydrogenase inhibition; P15428; purified HPGD, NADH fluorescence kinetic, PGE2 substrate; Potency, µM, hits mostly inhibitors; hit rate 4.3% among 150,000; AID 894
Target sequence (P15428 whole entry, looked up): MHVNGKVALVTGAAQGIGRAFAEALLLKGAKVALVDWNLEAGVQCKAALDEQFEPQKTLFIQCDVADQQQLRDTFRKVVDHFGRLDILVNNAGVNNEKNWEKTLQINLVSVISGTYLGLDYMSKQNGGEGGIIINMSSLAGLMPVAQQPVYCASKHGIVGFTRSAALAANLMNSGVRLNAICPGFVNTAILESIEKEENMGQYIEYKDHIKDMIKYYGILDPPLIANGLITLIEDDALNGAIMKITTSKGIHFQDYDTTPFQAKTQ
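NADH formation kinetics: reaction with 30 uM PGE2 and 1 mM NAD+ (final), 20 nM enzyme, Tris-HCl pH 8 with Tween 20, after 15 min compound preincubation at room temperature. Fluorescence change, last versus first of five reads.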
ALDH1A1 inh: blocks purified human ALDH1A1 activity | P00352 | Purified ALDH1A1, NADH fluorescence, propionaldehyde substrate | Potency, µM (highest dose often 75.3 µM), most hits filed as inhibitors | hit rate 7.3% among 220,000 | AID 1030
Numbers stand for hits; – = inactive; ? = inconclusive; · = no result shown; ! = a repeat was not active; [ ] = another dose, or the depositor's remark. Unless noted, calls come from the whole dose curve; as a rule, active = well fitted inhibition curve with a large enough effect (not every such curve was filed as active); inconclusive = small, poorly fitted or top-dose-only effect, or another doubt; inactive = no such curve, though single readings can be large or run the other way.

SMILES	IMPase inh	IMPase Li cell	PNC assembly inh	HPGD block	ALDH1A1 inh
Cc1ccc(N2C(=O)CC(Nc3ccccc3)C2=O)cc1 (stereo not given)	–	–	–	–	–
COc1ccc(N(C(=O)c2ccc(Br)o2)C2C=CS(=O)(=O)C2)cc1 (stereo not given)	–	–	–	–	?
O=C(CSc1nnc(C2CC2)n1Cc1ccccc1)c1ccc(S(=O)(=O)N2CCOCC2)cc1	–[1.84 µM]	–	?	–	11µM
CCN1CCCC1CNC(=O)c1csc2c1CCCC2 (stereo not given)	–[1.84 µM]	–	-85.4	–	–
O=C(NCc1ccccc1)c1ccc(CS(=O)(=O)Cc2ccccc2F)o1	·	–	·	·	13µM
COc1ccc2c(c1)sc(N)[n+]2Cc1cc(C)cc2cccnc12	–	–	?	–	?
c1ccc(Nc2nc3ccccc3[nH]2)nc1	–	–	?	31.6µM	?
CCOC(=O)c1c(CN(CC)CC)oc2ccc(OC)cc12	–	–	-100	–	–
Cc1ccc(C(=O)Nc2ccc(Cl)c(-c3nc4ncccc4o3)c2)c(C)c1	–	·	·	·	·
COc1ccc(NC(=O)Nc2cccc(C(F)(F)F)c2)cn1	·	–	·	·	–
CN1CCc2nc3sc(C(=O)NCc4ccccc4)c(N)c3cc2C1	·	–	·	·	25µM
C=C(C(=O)C(C)(C)O)C(O)c1ccc([N+](=O)[O-])cc1 (stereo not given)	·	–	·	25.1µM	?
COc1cccc(-n2nnnc2SCC(=O)NC2CCCC2)c1	–	–	–	–	–
Cc1cc(/C=C2\NC(=O)NC2=O)c(C)n1-c1ccc(N2CCOCC2)cc1	·	·	·	·	25µM
COc1ccccc1OCCC(=O)OCC(=O)Nc1ccc(S(=O)(=O)N2CCOCC2)cc1	·	–	·	·	?
O=C(O)c1ccc(-n2c(-c3cc(-c4ccco4)[nH]n3)n[nH]c2=S)cc1	–	–	–	?	?
COc1cccc(-n2nnnc2SCC(=O)N2CCCc3ccccc32)c1	–	–	?	–	5.6µM
C=CCn1c(C)cc(C(=O)COC(=O)c2ccc3c(c2)NC(=O)CS3)c1C	·	–	-80.5	22.4µM	?
CCOCc1c(C(=O)OCC(=O)Nc2ccc(C)c(S(=O)(=O)N(C)C)c2)oc2ccccc12	–	–	?	–	?
Cc1onc(-c2ccccc2Cl)c1C(=O)Nc1nnc(-c2ccc(Br)cc2)s1	?	8.91µM	–	?	?
CC(=O)N(Cc1cc(=O)[nH]c2ccccc12)c1cccc(C)c1	–	–	–	?	20µM
O=C(O/N=C1\CCS(=O)(=O)c2sccc21)c1ccc(F)cc1	·	–	·	·	–
Cc1cccc(N(C(=O)c2ccc(CN3CCOCC3)o2)C(C(=O)NC(C)(C)C)c2ccc(F)cc2)c1 (stereo not given)	?	–	–	–	–
COC(=O)c1nnn(CC(=O)Nc2cc(F)ccc2F)c1C(=O)OC	–	·	·	·	·
Clc1ccc(CNCc2cccs2)cc1Cl	·	–	–	–	–
SMILES	IMPase inh	IMPase Li cell	PNC assembly inh	HPGD block	ALDH1A1 inh
Cc1ccc(-n2ncc3c(=O)n(CC#N)cnc32)cc1C	–	–	–	–	16µM
COc1ccc(NC(=O)CCN2C(=O)c3ccc([N+](=O)[O-])cc3C2=O)c(OC)c1	·	–	–	–	20µM
CCC(C)NC(=S)N1CCN(C(c2ccccc2)c2ccccc2)CC1 (stereo not given)	·	–	–	–	?
Cc1ccc(NNC(=O)c2cc(C(C)(C)C)nn2Cc2ccccc2)cc1	·	·	·	·	15µM
Cc1c(C2C(C#N)=C(N)N(c3ccccc3C#N)C3=C2C(=O)CCC3)cnn1C (stereo not given)	·	–	–	–	–
CC(=O)C(=Cc1ccc(O)cc1)C(C)=O	·	·	·	·	7.1µM
N[C@H](CS)C(=O)O	·	–	·	·	–
CCn1c(SCc2ccccc2)nnc1C1CCN(S(=O)(=O)c2ccc(OC)cc2)CC1	–	–	–	–	5µM
CC(C)N1C(=O)CC(Nc2ccc(N3CCOCC3)cc2)C1=O (stereo not given)	–	–	–	–	?
O=C(COC(=O)C1CCC1)NCc1ccccc1Cl	–	–	–	8.9µM	?
COC(=O)N[C@H](C[N+](=O)[O-])C(C)(C)C	·	–	·	–	–
CCOc1cc(NC(=S)Nc2ccccc2)c(OCC)cc1NC(=O)c1ccc(OC)cc1	–	–	?	–	22.4µM
O=C(CSc1nnc(COc2cccc3cccnc23)o1)N1CCCC1	·	–	·	·	–
Cc1ccc(/C=C(/NC(=O)c2ccccc2)C(=O)NCCc2c[nH]c3ccccc23)o1	–	–	–	–	28µM
CN(C)c1ccc(-c2cncnc2Nc2ccc(F)cc2)cc1	·	–	·	·	?
Cc1ccc2cccc(NC(=S)NC(=O)c3ccnn3C)c2n1	?	–	–	–	10µM
CCOC(=O)CSC1=C(C#N)C(c2ccc(C)o2)CC(=O)N1 (stereo not given)	–	–	-85	–	–
N#Cc1c(/N=C\c2ccc(O)c([N+](=O)[O-])c2)sc2c1CCCC2	·	–	·	·	2.5µM
Cc1onc(-c2ccccc2Cl)c1C(=O)Nc1nnc(-c2ccc(F)cc2)s1	?	–	–	–	?
CCOC(=O)C(C)Oc1c(C(=O)OC)sc2ncccc12 (stereo not given)	·	–	·	·	–
Cc1cccc2cc(CN(CCN(C)C)C(=S)Nc3ccccc3)c(=O)[nH]c12	–	–	-99	–	?
O=C1Cc2ccccc2C(c2ccccc2)N1 (stereo not given)	–	–	–	–	–
COC(=O)c1cccc(CN2C(=O)SC(Nc3ccccc3C)C2=O)c1 (stereo not given)	–	·	·	·	·
O=C(c1cc(-c2ccc(Cl)cc2Cl)on1)N1CCN(C(=O)c2ccco2)CC1	–	–	–	10µM	2.82µM
COCCn1c(=O)c(-c2ccc(Cl)cc2)nc2cnc(Oc3cccc(Cl)c3)nc21	·	–	·	·	?
SMILES	IMPase inh	IMPase Li cell	PNC assembly inh	HPGD block	ALDH1A1 inh
CC1CCN(CC(=O)NCCc2ccc(F)cc2)CC1	·	–	·	·	?
CNC(=O)c1ccccc1-c1cn(C)c2ccccc2c1=O	·	–	·	·	–
O=C(/C=C/c1ccc(Br)o1)NC(c1ccccc1)c1ccccc1	–	–	?	–	22µM
CCc1nc(NCCN2CCOCC2)c2oc3ccccc3c2n1	–	–	?	–	0.891µM
COC(=O)c1sccc1NC(=O)CSc1ccc(Cl)cc1	–	–	–	–	–
COc1ccccc1-c1cn[nH]c(=S)n1	–	–	–	22µM	7.1µM
COc1ccc(CNC(=O)c2ccc(Br)cc2)cc1	·	–	·	·	–
Cc1ccccc1Oc1ccc(-c2nc(N)nc(N)n2)cc1	–	–	?	25.1µM	?
O=C(CNC(=O)c1ccccc1)N/N=C/c1cc(Br)ccc1O	·	–	–	–	–
Cc1cc(O)c2c(c1)C(=O)c1cccc(O)c1C2=O	–	–	–	–	13µM!
Cc1ccc(NC(=O)CSc2n[nH]c(-c3ccco3)n2)cc1	·	–	·	·	–
